Experimental data: PubChem BioAssay (EPA / NIEHS)
Records with an inconclusive call do not appear. The source made the active and inactive calls. Rule for the calls: active = hit-call score of the fitted dose curve at least 0.9, where 1 is the maximum; inconclusive = response in the unintended direction; inactive = score below 0.9.

Test system: frog Androgen Receptor (AR), gene 399456
Test: ATG_frAR_XSP2: Attagene TRANS-FACTORIAL Multi-Species (XSP2) HepG2 Assay for frog Androgen Receptor (AR) (AID 2283824);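 note: actives raise reporter signal above DMSO so AC50 reflects agonist-like induction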
How it was run: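 HepG2 cells transiently transfected with GAL4-UAS reporter units and frog (Xenopus laevis) AR-Gal4 chimera; reporter mRNA measured 24 h after dosing by RT-PCR and capillary electrophoresis. Gain of signal fitted relative to DMSO baseline.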

**Q.** Which outcome does the source give for O=C(O)C(F)(F)C(F)(F)C(F)(F)C(F)(F)C(F)(F)C(F)(F)C(F)(F)F here?
**A.** inactive
